This is part of a sample that, as a whole, favours compounds with a hit. Of some 83,000 tested, about 20% had one in any assay.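 Single-concentration screen, 48 h exposure, 96-well plates. Endpoint: percent growth. Below 10 = active.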 The source made the active and inactive calls.

For the assay, the system named is CCRF-CEM leukemia. The assay can be described thus: NCI-60 one-dose screen, 48 h (100 = growth as untreated, 0 = no growth, -100 = all killed). Conditions: 10 µM unless noted.
For the compound `COc1ccc(NC(=O)c2sc3c(=O)[nH]c(C(F)(F)F)nc3c2C)cc1`, the growth is 90% (inactive). Take `O=C(Nc1cccc(Cl)c1)Nc1ccccc1Cl`: the growth was 84.7% (inactive). In the case of `NC(=O)N/N=C\c1ccc([N+](=O)[O-])o1`, the growth was 19.9% (inactive).

As for `CCN(CC)Cc1cc(Nc2ccnc3ccc(OC)cc23)ccc1O`, the growth was 55.5% (inactive). As to `CC(C)(C)c1nn(-c2ccccc2)c2c1C(=O)CSC(c1ccc3c(c1)OCO3)N2` (centres undefined), the growth was 98.1% (inactive). `CN(C)N1C(=O)c2c(Cl)c(Cl)c(Cl)c(Cl)c2C1=O`: the growth was 89% (inactive).

As for `O=c1c2cc(Cl)ccc2oc2ccc(OCCCCCN3CCCCC3)cc12`, the growth is 39.8% (inactive). Regarding `C=CCOc1ccc2c(C)cc(=O)oc2c1`, the growth is 96.2% (inactive).

`O=C(CSc1nc2c(n1Nc1ccccc1)-c1ccccc1SC2)Nc1nccs1`: the growth was 84.5% (inactive).

`CCNC(=O)c1ccc2c(c1)nc(-c1ccc(Cl)cc1)n2-c1cc(C(C)(C)C)[nH]n1`: the growth is 34.3% (inactive). `CC(C)CC1NC(=O)C(CC(C)C)N(CO)C1=O` (centres undefined): the growth was 84.7% (inactive). For the compound `CCn1c(=O)c(C(=O)NCCCO)c(O)c2ccccc21`, the growth was 103% (inactive). Under `COc1cc(NCC(O)CN(CC(C)C)CC(C)C)c2ncccc2c1` (centres undefined) stands 57.8% (inactive); under `CC(=O)Nc1ccc(/C=N/N2CCCCCC2)cc1`, 106% (inactive).

As to `O=c1oc2ccccc2cc1-c1cc(-c2ccc(-c3cc(-c4cc5ccccc5oc4=O)nc(-c4cc5ccccc5oc4=O)c3)cc2)cc(-c2cc3ccccc3oc2=O)n1`, the growth was 92.9% (inactive).

For `CCN(CC)c1ccc(/C=N/N=C(N)N)cc1`, the growth was 36% (inactive). As for `Cc1ccc(C)c2c1SC1=NNC(Oc3ccc(Cl)cc3)=C(C#N)C(=N)N12`, the growth is 96.8% (inactive). As for `CCOC(=O)C(Cc1ccccc1)n1c(O)c(/C=N/c2ncc(Cc3ccc(Cl)cc3Cl)s2)sc1=S` (centres undefined), the growth was 2.77% (active). As to `COc1ccc(-c2cnc(-c3ccncc3-c3cccc(OC)c3)o2)cc1`, the growth was 3.12% (active). As to `Cc1ccc(OC2=C(C#N)C(=N)N3C(=NN2)Sc2c(C)ccc(C)c23)cc1`, the growth was 94.9% (inactive). The figure for `O=C(Nc1ccncc1)C(=O)c1cn(S(=O)(=O)c2cccc(Cl)c2F)c2ccccc12` is 66.4% (inactive); for `CN1C(=O)NC(Cc2c[nH]c3c(Cl)cccc23)C1=O` (centres undefined) it is 113% (inactive). `COc1ccc(C(=O)OC2C(OC3C(O)COC(O[C@H]4C[C@H]5[C@@H]6CC=C7C[C@@H](O)CC[C@]7(C)[C@H]6CC[C@]5(C)[C@H]4[C@H](C)C(=O)CCC(C)C)C3OC(C)=O)OCC(O)C2O)cc1` (some centres undefined): the growth is -23.2% (active). With `C[C@@H]1N=C(c2ccc3ccccc3c2)Nc2nc3ccccn3c2C1=O`, the growth is 52.9% (inactive). Take `O=[N+]([O-])c1ccc(N=Nc2c(NNc3ccc([N+](=O)[O-])cn3)cc(S(=O)(=O)O)c3ccccc23)nc1`: the growth was 65.1% (inactive). On to `CS(=O)(=O)c1ccc(C(=O)N/N=C/c2ccccc2Cl)cc1`, for which the growth was 108% (inactive). As for `CC1=C(O)C(=O)CC1`, the growth is 115% (inactive). As for `O=C(N/N=C/c1ccc([N+](=O)[O-])cc1)c1ccccc1Nc1ccnc(C(F)(F)F)c1`, the growth was 77.9% (inactive). As for `Cc1ccc(C(CN(C)C)C(=O)c2ccccc2)cc1` (centres undefined), the growth was -9.16% (active). As for `CN1CCC2(CC1)N=C(SCC(=O)Nc1cnc3ccccc3c1)C(c1ccc(Br)cc1)=N2`, the growth is 4.53% (active). On to `Nc1c(C(=O)C[C@@H](N)CO)ccc2c1C(=O)CCO2`, for which the growth is 20.6% (inactive). Take `Cc1ccncc1NC=O`: the growth was 104% (inactive). `Cc1c2c(cc3c1[nH]c1ccccc13)C=NCC2`: the growth is 75.9% (inactive). Turning to `O=S1(=O)NCCCN1CCNc1nccc(-c2c(-c3cccc(O)c3)nc3sccn23)n1`, the growth was 60.1% (inactive). The figure for `CCc1c(C)c2ccc(O)c(-c3cc(-c4ccccc4)c(C#N)c(=O)[nH]3)c2oc1=O` is 103% (inactive); for `COc1ccc2nc3cc(Cl)ccc3c(NC(=O)CSc3ccc(Cl)cc3)c2c1` it is 1.21% (active); for `C=CC(=O)N1CN(C(=O)C=C)CN(C(=O)C=C)C1` it is 10.1% (inactive). Regarding `CCCC(CCC)(C(N)=O)C(=O)O`, the growth was 103% (inactive). Take `C=CCCCCOc1cccc(/C=C2\N=C3SCCCN3C2=O)c1`: the growth is 121% (inactive).

(Values after PubChem BioAssay (NCI).)
